RGS8-Gao: human RGS8-Galphao interaction regulation. P09471. multiplexed bead flow cytometry, RGS8-Galphao binding; actives lie on both sides. response (percent of control binding), % at 10 µM. 0.34% of 220,000 active. AID 1423; in the data active = response below about 60% or above about 140%; inactive = in between;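 also: Galphao activated as the GDP aluminium fluoride complex binding bead-coupled RGS8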
Target sequence (P09471 whole entry, looked up): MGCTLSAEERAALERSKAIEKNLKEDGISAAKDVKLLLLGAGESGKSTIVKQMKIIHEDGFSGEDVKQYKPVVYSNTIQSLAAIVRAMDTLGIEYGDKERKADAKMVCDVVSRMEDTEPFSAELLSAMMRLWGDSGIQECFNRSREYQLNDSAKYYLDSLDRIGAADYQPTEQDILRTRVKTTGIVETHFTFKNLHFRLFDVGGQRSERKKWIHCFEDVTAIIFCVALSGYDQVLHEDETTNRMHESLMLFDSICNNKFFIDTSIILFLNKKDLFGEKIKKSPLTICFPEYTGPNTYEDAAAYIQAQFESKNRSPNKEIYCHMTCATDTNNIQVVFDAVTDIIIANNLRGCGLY
RGS7-Gao: regulators of human RGS7-Galphao interaction; AID 1439; 0.35% of 220,000 active; P09471; Multiplexed bead flow cytometry, RGS7-Galphao binding; actives lie on both sides; binding response (% of control), % at 10 µM; in the data active = binding response below about 49% or above about 150%; inconclusive = no clear call, values can overlap the other calls; inactive = in between;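 also: fluorescent Galphao held in activated GDP-AlF4 state binding bead-coupled RGS7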
RGS16-Gao: regulators of human RGS16-Galphao interaction | bead-based flow cytometry RGS16-Galphao binding, fluorescence; actives lie on both sides | binding response (% of control), % at 10 µM | O15492+P09471 | 0.38% of 220,000 active;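 also: Galphao activated by GDP with aluminum fluoride before binding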
RGS4-Gao reg: modulates binding of RGS4 to human Galphao | Multiplexed bead flow cytometry; actives lie on both sides | binding response (% of control), % at 10 µM | 0.33% of 220,000 active | AID 1415; in the data active = binding response below about 49% or above about 150%; inactive = in between;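 also: fluorescent Galphao activated with aluminum fluoride binding bead-coupled RGS4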
RGS-Gao: modulates binding between human RGS4 and Galphao; 99% of 1,600 active; RGS4–Galpha-o binding response, % at 10 µM; shares compounds with RGS16-Gao; multiplexed bead flow cytometry, RGS–Galpha-o binding;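 also: fluorescently labeled Galpha-o bound to GDP with aluminium fluoride binding biotinylated RGS beads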
Biotin-avidin: counter-screen: compounds disrupting biotin binding to avidin beads; 1,700 tested, under 10 active; streptavidin beads, fluorescein-biotin binding, flow cytometry; shares compounds with RGS16-Gao; inhibition, % at 10 µM;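 active = inhibition above 50%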;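 also: median green fluorescence of gated singlet beads compared with DMSO control wells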
RGS8-Gao confirm: confirmation of regulators of human RGS8-Galphao interaction; binding response (% of control), % at 10 µM; shares compounds with RGS16-Gao; AID 1836; bead-based flow cytometry RGS8-Galphao binding, fluorescence; actives lie on both sides; 3% of 1,700 active; in the data active = binding response below about 72% or above about 130%; inactive = in between;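 also: Galphao activated as GDP AlF4 complex before binding bead RGS8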
RGS7-Gao single: RGS7-Galphao interaction regulation, single point confirmation | 7.8% of 1,700 active | bead-based flow cytometry RGS7-Galphao binding; actives lie on both sides | shares compounds with RGS16-Gao | response (percent of control binding), % at 10 µM; in the data active = response below about 75% or above about 130%; inactive = in between;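 also: fluorescent Galphao activated with GDP and aluminum fluoride binding bead-coupled RGS7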
RGS16-Gao single: confirmation of regulators of human RGS16-Galphao interaction; 4% of 1,700 active; bead-based flow cytometry, RGS16-Galphao binding; actives lie on both sides; AID 1838; response (% of control binding), % at 10 µM; shares compounds with RGS16-Gao; in the data active = response below about 74% or above about 130%; inactive = in between;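 also: Galphao activated as the GDP aluminium fluoride complex binding bead-coupled RGS16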
RGS4-Gao single: RGS4-Galphao interaction regulation, single point confirmation. RGS4-Galphao binding, multiplexed bead flow cytometry; actives lie on both sides. binding response (% of control), % at 10 µM. AID 1840. shares compounds with RGS16-Gao. 4% of 1,700 active; in the data active = binding response below about 74% or above about 130%; inactive = in between
RGS19-Gao single: confirmation of regulators of human RGS19-Galphao interaction; shares compounds with RGS16-Gao; bead-based flow cytometry RGS19-Galphao binding; actives lie on both sides; response (percent of control binding), % at 10 µM; 5% of 1,700 active; AID 1841; in the data active = response below about 50% or above about 160%; inactive = in between
Target sequence (P09471 whole entry, looked up): as above
Target sequence (P49795 whole entry, looked up): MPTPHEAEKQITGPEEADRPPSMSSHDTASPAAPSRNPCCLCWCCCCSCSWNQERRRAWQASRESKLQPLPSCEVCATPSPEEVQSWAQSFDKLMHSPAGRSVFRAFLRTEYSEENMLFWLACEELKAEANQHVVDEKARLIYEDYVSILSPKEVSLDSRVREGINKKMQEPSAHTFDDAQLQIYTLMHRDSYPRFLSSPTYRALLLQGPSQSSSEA
Numbers stand for hits; n = inactive; u = inconclusive; x = not tested or not shown; ! = not confirmed by another sample; [ ] = remark or other dose. An excerpt weighted towards active compounds, which were near 0.78% of everything screened. Unless noted, no rule for the calls is given here.

SMILES	RGS8-Gao	RGS7-Gao	RGS16-Gao	RGS4-Gao reg	Biotin-avidin	RGS8-Gao confirm	RGS7-Gao single	RGS16-Gao single	RGS4-Gao single	RGS19-Gao single	others
O=C(Nc1cnccn1)Nc1ccc(Cl)cc1Cl	x	x	x	x	n	n	n	n	n	n
COCCCNC(=O)c1ccccc1Oc1ccccc1	n	n	n	n	x	x	x	x	x	x
O=C(NCCN=C1NS(=O)(=O)c2ccccc21)c1ccncc1	n	163[activator]	n	n	n	n	n	n	n	n	RGS-Gao=148
COCCCNC(=O)c1ccc2c3c(onc13)-c1ccccc1C2=O	n	u	n	43	n	69	64	68	n	42
O=C(CCN1C(=O)/C(=C/c2cccs2)SC1=S)NC1=NCCS1	n	n	n	n	x	x	x	x	x	x
CC1=C(C(=O)OCC(C)C)C(c2cccc(F)c2)N2C(=O)C(C)SC2=N1 (stereo not drawn)	n	n	n	n	x	x	x	x	x	x
S=C1NC2=C(CCCC2)C2(CCCCC2)N1	n	n	n	n	x	x	x	x	x	x
Cc1[nH]c2ccccc2c1C(c1ccncc1)N1CCN(c2ccccc2F)CC1 (stereo not drawn)	n	160[activator]	n	n	n	n	n	n	n	n	RGS-Gao=119
CCCCCNC(=O)c1cc(S(=O)(=O)N2CCCC2)ccc1F	n	n	22	n	n	n	n	n	n	n	RGS-Gao=84
Cc1ccc(N2CN=c3s/c(=C\c4ccccn4)c(=O)n3C2)cc1	60	48	n	n	n	n	n	n	n	n	RGS-Gao=51
Cc1nc(C(F)(F)F)ccc1C(=O)N1CCCCC1	31.1	u	5.8	3.0	n	n	n	n	n	n
CCOC(=O)C1CCCN(c2c(N3CCN(C)CC3)c(=O)c2=O)C1 (stereo not drawn)	n	n	n	n	x	x	x	x	x	x
C=CCOC(=O)C1=C[C@H](c2ccccc2)[C@@H](CCCO)[C@H](OCC)O1	n	n	n	n	x	x	x	x	x	x
COc1ccc(NC(=S)N2CCCC2)cc1OC	n	n	n	n	x	x	x	x	x	x
Cc1ccccc1N1CCN(Cc2cccc(C(=O)O)c2)CC1	n	n	n	n	x	x	x	x	x	x
O=C(NC1(C(F)(F)F)NC(=O)N(Cc2ccccc2)C1=O)c1cccnc1 (stereo not drawn)	n	n	n	n	x	x	x	x	x	x
O=C(CSc1nnc(CNc2ccccc2)o1)N1CCc2ccccc21	n	n	n	n	x	x	x	x	x	x
Cc1cc(C)nc(NC=C2C(=O)OC(C)(C)OC2=O)n1	n	u	n	n	x	x	x	x	x	x
COC(=O)C(C)NC(=O)C(C)NC(=O)OCc1ccccc1 (stereo not drawn)	x	x	x	x	n	n	n	n	n	n
FC(F)(F)c1cccc(NC(=S)N(CCCN2CCCC2)Cc2cccn2Cc2ccc(Cl)cc2)c1	n	n	n	n	x	x	x	x	x	x
CCOC(=O)c1sc(NC(=O)COC(=O)C(CCSC)NC(C)=O)nc1C (stereo not drawn)	n	n	9.0	n	n	n	n	n	n	n	RGS-Gao=86.1
CCN(CC)CCn1c2ccccc2c2cnc(N=CN(C)C)c(C#N)c21	n	n	n	n	x	x	x	x	x	x
O=S1(=O)CC2N=C(N(Cc3c(F)cccc3Cl)c3ccccc3F)SC2C1 (stereo not drawn)	16.7	12.2	11.1	18.8	n	n	n	n	n	n
COc1cc(C(=O)OCC(=O)NC2CCS(=O)(=O)C2)ccc1OCc1c(C)noc1C (stereo not drawn)	n	154[activator]	n	n	n	n	n	n	n	n	RGS-Gao=100
O=C(Nc1ccc(C2=NCCN2)cc1)c1ccc(C(=O)Nc2ccc(C3=NCCN3)cc2)c(Cl)c1	143[activator]	u	n	199[activator]	n	n	n	n	n	n
SMILES	RGS8-Gao	RGS7-Gao	RGS16-Gao	RGS4-Gao reg	Biotin-avidin	RGS8-Gao confirm	RGS7-Gao single	RGS16-Gao single	RGS4-Gao single	RGS19-Gao single	others
COc1ccc(Cl)cc1S(=O)(=O)N1CCN(C)CC1	n	n	n	n	x	x	x	x	x	x
O=C1CC(NNc2nc3ccccc3s2)C(=O)N1c1ccccc1 (stereo not drawn)	n	n	n	n	x	x	x	x	x	x
CC(C)(C)NC(=O)C(c1ccncc1)N(C(=O)Cn1nnc(-c2ccc(F)cc2)n1)c1ccccc1 (stereo not drawn)	n	n	n	n	x	x	x	x	x	x
CC(=O)Nc1cccc(NS(=O)(=O)c2ccccc2[N+](=O)[O-])c1	n	n	n	n	x	x	x	x	x	x
N#CC1=C(N)N=C(SCc2ccccc2)C(C(N)=O)C12CCCCC2 (stereo not drawn)	142[activator]	n	n	n	x	x	x	x	x	x	RGS-Gao=108
CC(C)CC(=O)NC1(C(F)(F)F)C(=O)N(CC(C)C)C2=C1C(=O)CC(C)(C)C2 (stereo not drawn)	155[activator]	169[activator]	n	165[activator]	n	n	n	n	n	n
CCOc1ccc(S(=O)(=O)NC2CCCCCC2)cc1	50	35	n	46	n	n	n	n	n	n
CC(=O)Nc1ccc(NC(=S)Nc2ccccc2)cc1	x	x	x	x	n	n	n	n	n	n
c1ccc2[nH]c(NCc3ccc4c(c3)OCO4)nc2c1	n	n	n	n	x	x	x	x	x	x
Cc1ccc(C(=O)COC(=O)CCCC(=O)Nc2cc(C(F)(F)F)ccc2Cl)cc1C	26	12	11	20	n	n	n	n	n	n
O=C(Nc1ccc(Nc2ccncc2)cc1)c1ccc(Nc2ccnc3ccc([N+](=O)[O-])cc23)cc1	59	u	n	24	n	n	n	n	n	n
Cc1ccccc1-n1c(SCC(=O)N/N=C/c2ccccc2OCC(=O)O)nc2ccccc2c1=O	n	u	n	n	x	x	x	x	x	x
CN(C(=O)COC(=O)c1ccc([N+](=O)[O-])cc1)c1ccccc1	n	n	n	n	x	x	x	x	x	x
CN(c1ccccc1)c1nc2ccsc2c(=O)s1	n	247[activator]	n	n	n	n	n	n	n	n	RGS-Gao=127
CCCCOCCCNC1=NCCCCC1	n	n	-10.6	n	x	x	x	x	x	x	RGS-Gao=86.9
S=c1[nH]nc(COc2ccccc2)n1Cc1ccccc1	50	n	3.7	n	n	n	n	n	n	n	RGS-Gao=80
CC(C)CCOc1cccc(OCC(=O)O)c1	n	375[activator]	352[activator]	422[activator]	n	n	72	n	n	n
CCc1ccc(NC(=O)c2ccccc2Br)cc1	n	n	n	n	x	x	x	x	x	x
CC(C)N1CCc2c(sc(NC(=O)c3ccc(S(=O)(=O)N4CCc5ccccc54)cc3)c2C(N)=O)C1	n	153[activator]	n	n	x	x	x	x	x	x	RGS-Gao=147

Source: PubChem BioAssay
